According to the supplement of paper PMC9337992:
± gives the standard deviation of the averaged measurements.

Tests used:
Test in all cases: cell proliferation (confluence) relative to DMSO control; higher = less growth inhibition
Conditions in all cases: 5 uM; 6 d
BT549 = tested on: BT549
How it was run: (§1)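 Triple-negative breast cancer cell lines were plated at 500 cells per well in 384-well plates. After the cells adhered, each epigenetic chemical probe, dissolved in DMSO, was added at a final 5 μM for 6 d. Confluency was imaged in an IncuCyte ZOOM (×10 objective, phase-contrast) and analysed with Incucyte 2016 software. Each plate held four replicate wells per compound plus DMSO wells, and confluence was normalised to DMSO control.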

CAL120 = tested on: CAL120
How it was run: as §1

HCC1143 = tested on: HCC1143
How it was run: as §1

HCC1395 = tested on: HCC1395
How it was run: as §1

HCC153 = tested on: HCC153
How it was run: as §1

HCC1806 = tested on: HCC1806
How it was run: as §1

HCC38 = tested on: HCC38
How it was run: as §1

HCC70 = tested on: HCC70
How it was run: as §1

Hs578-T = tested on: Hs578-T
How it was run: as §1

MB157 = tested on: MB157
How it was run: as §1

SUM149-PT = tested on: SUM149-PT
How it was run: as §1

SUM159-PT = tested on: SUM159-PT
How it was run: as §1

Molecule `c1ccc([C@@H]2C[C@H]2NC2CCNCC2)cc1` has a cell proliferation (BT549) of 99.73 ± 0.11%, a cell proliferation (CAL120) of 90.8 ± 1.6% and a cell proliferation (HCC1143) of 97.61 ± 0.58%. For the same molecule, the cell proliferation (HCC1395) was 99.99 ± 0.0084%, the cell proliferation (HCC153) was 86.3 ± 2.5% and the cell proliferation (HCC1806) was 99.68 ± 0.28%. For the same molecule, the cell proliferation (HCC38) was 99.69 ± 0.18%, the cell proliferation (HCC70) was 90.9 ± 5.3% and the cell proliferation (Hs578-T) was 96.3 ± 1.6%. The cell proliferation (MB157) was 86.3 ± 7.8%, the cell proliferation (SUM149-PT) was 64.1 ± 20% and the cell proliferation (SUM159-PT) was 99.974 ± 0.029%.
In the case of `O=C(O)CNC(=O)c1c(O)c2ccccc2n(Cc2ccccc2)c1=O`, the cell proliferation (BT549) is reported as 99.17 ± 0.41%, the cell proliferation (CAL120) is reported as 88.7 ± 5.2% and the cell proliferation (HCC1143) is reported as 97.3 ± 1.9%. For the same molecule, the cell proliferation (HCC1395) was 99.51 ± 0.21%, the cell proliferation (HCC153) was 83.7 ± 4.2% and the cell proliferation (HCC1806) was 98.07 ± 0.77%. The cell proliferation (HCC38) was 98.2 ± 1.1%, the cell proliferation (HCC70) was 98.48 ± 0.74% and the cell proliferation (Hs578-T) was 95 ± 1.8%. It also gave a cell proliferation (MB157) of 95.4 ± 3.5%, a cell proliferation (SUM149-PT) of 88 ± 5% and a cell proliferation (SUM159-PT) of 99.986 ± 0.0083%.
`COc1cc(C(=O)N2CC[C@@H](O)[C@@H](N)C2)cc2nc(-c3cc4ccccc4n3CC3CC3)n(C)c12` was tested, and the cell proliferation (BT549) was 97.5 ± 1.7%, the cell proliferation (CAL120) was 97.9 ± 2.2% and the cell proliferation (HCC1143) was 97.3 ± 1.2%. For the same molecule, the cell proliferation (HCC1395) was 99.953 ± 0.017%, the cell proliferation (HCC153) was 59.2 ± 12% and the cell proliferation (HCC1806) was 79.3 ± 7.7%. The cell proliferation (HCC38) was 99.49 ± 0.46%, the cell proliferation (HCC70) was 88.1 ± 8% and the cell proliferation (Hs578-T) was 97.5 ± 1.4%. For the same molecule, the cell proliferation (MB157) was 90.8 ± 11%, the cell proliferation (SUM149-PT) was 87.2 ± 9.1% and the cell proliferation (SUM159-PT) was 99.994 ± 0.0032%.
